For 40 compounds, growth results are on record in PubChem BioAssay (NCI).

Molecules are shown by their SMILES. About 83,000 compounds went through this panel and 20% of them were active in at least one assay; those are over-represented in the sample as a whole.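 Assay: single dose, 48 h. Readout: percent growth (0 = no net growth; negative = cell death). Active: <10.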 Active and inactive are the calls of the source.

This assay concerns SK-OV-3 ovarian. The assay is described as follows: NCI-60 one-dose screen, 48 h (100 = growth as untreated, 0 = no growth, -100 = all killed). Particulars: 10 µM unless noted. The protocol:
Growth inhibition of the SK-OV-3 human tumor cell line is measured as a screen for anti-cancer activity. Cells are grown in 96 well plates and exposed to the test compound for 48 hours. Compounds are tested at a single concentration, which is 10^-5 M for most compounds. The reported endpoint is percent growth (GI% or GIPRCNT), where numbers from 0 - 100% represent growth inhibition, and numbers from -100% - 0 represent cell death. For example, a value of 40 represents 60% growth inhibition. A value of 0 means no net growth occurred over the course of the experiment. A value of -40 indicates 40% of cells at the beginning of the experiment died by the end of the experiment. A value of -100 means all cells are dead at the end of the experiment.
NCI-60 Human Tumor Cell Lines Screen was performed using the standard one-dose NCI protocol, which is described in more detail at https://dtp.cancer.gov/discovery_development/nci-60/default.htm.
Compounds with GIPRCNT values below 10 were considered active. Activity score was based on GIPRCNT using the following formula: […]
Score is 0 for GIPRCNT values of 100 or above, 50 for GIPRCNT values of 0, and 100 for GIPRCNT values of -100.
As for `C[C@]12C[C@@H](c3ccoc3)OC(=O)[C@@H]1CC[C@]1(C)[C@@H]2CC[C@@H](O)[C@]1(C)O`, the growth is 105% (inactive).

Take `C=CC[N+]1(CC)CCN=C1CCCCCCCCCCCCCCCCC` (stereo not given): the growth is -78.9% (active).

Consider `O=C1/C(=C/c2ccc(Cl)cc2Cl)CN(S(=O)(=O)c2ccccc2)C/C1=C\c1ccc(Cl)cc1Cl`, for which the growth was 44.7% (inactive).

As to `Oc1ccc(Nc2nccc(-c3ccc4ccccc4c3)n2)cc1`, the growth was 57.4% (inactive).

Regarding `O=C(Nc1cccc2c1C(=O)c1cccc(Nc3cccc4c3C(=O)c3cccc(NC(=O)c5ccccc5)c3C4=O)c1C2=O)c1ccccc1`, the growth was 101% (inactive).

Turning to `CC/C(Cc1ccccc1)=C(\c1ccc(OCCN2CCCC2)cc1)c1ccc(OC(C)=O)cc1`, the growth is 107% (inactive).

Turning to `O=C1C[C@H](N2C(=O)c3ccccc3S2(=O)=O)C2CO[C@@H]1O2`, the growth is 98.5% (inactive).

For the compound `CC1=C(NCCN2CCCC2)C(=O)c2c(OCc3cccc(Cl)c3)cccc2C1=O`, the growth was 95.2% (inactive).

With `O=S(=O)(NCCCNc1cc(-c2cn(-c3ccccc3)nc2-c2cccc(O)c2)ccn1)c1ccccc1`, the growth was 66.4% (inactive).

As to `CS(CCCCN=C=S)=NC(=O)c1c(F)c(F)c(F)c(F)c1F` (stereo not given), the growth is 91.7% (inactive).

`CCCCCC(=O)N(CCCC)CCCC`: the growth was 93.7% (inactive).

For the compound `Cc1ccc2c(c1)n([O-])c1cc(Cl)ccc1[n+]2=O`, the growth is 122% (inactive).

On to `O=C(Nc1nc(-c2ccccc2)cc(-c2ccc(Cl)cc2)n1)c1ccncc1`, for which the growth was 94.6% (inactive).

`CCCCCCCCCCCCNC(=O)[C@H]1CSC(c2ccc(OC)c(F)c2)N1` (stereo not given in full): the growth was -98.1% (active).

On to `OCC1C2C=CC(C2)C1CO` (stereo not given), for which the growth is 175% (inactive).

Consider `C/C(=C(/c1ccc(O)cc1)c1ccc(OCCN(C)C)cc1)c1ccccc1`, for which the growth is 90.2% (inactive).

Consider `COc1ccc(N(Cc2cc(OC)c(OC)c(OC)c2)C2OC(=O)c3ccccc32)cc1` (stereo not given), for which the growth was 13.3% (inactive).

On to `O=[N+]([O-])c1cccc(-c2nc3sccn3c2-c2ccnc(NCCNS(=O)(=O)c3ccc(C(F)(F)F)cc3)n2)c1`, for which the growth is 74% (inactive).

For the compound `O=C1/C(=C/c2ccc(F)cc2)CN(C(=O)CCN2CCC(=NO)CC2)C/C1=C\c1ccc(F)cc1`, the growth was -0.984% (active).

As to `O=C(O)c1cn(C2CC2)c2cc(N3CCN(Cc4nc5c(cnn5-c5ccc([N+](=O)[O-])cc5)c(=O)[nH]4)CC3)c(F)cc2c1=O`, the growth was 105% (inactive).

As for `COc1cnc2c(c1)C(=O)c1c-2n(CCCN2CCNCC2)c(=O)c2cc([N+](=O)[O-])ccc12`, the growth was 3.11% (active).

In the case of `Cc1sc2nc3[nH]/c(=C\c4ccc(Cl)cc4)c(=O)n3c(=O)c2c1C`, the growth was 105% (inactive).

`C=C(CN1CCN(c2cccc(C(F)(F)F)n2)CC1)c1ccc(C(=O)Nc2ccccc2N)cc1`: the growth was 21.2% (inactive).

With `COc1ccc(C(=O)/C=C/c2c(Cl)c3c(c(OC)c2Cl)OCC(=O)N3)cc1`, the growth is 77.9% (inactive).

For `CC1(C)CC(C(=O)OCCCCCCCCCCC[P+](c2ccccc2)(c2ccccc2)c2ccccc2)C(C)(C)N1O` (stereo not given), the growth was -19.5% (active).

In the case of `CNC(=O)c1cc(Oc2ccc3nc(NC(=O)Nc4ccc(CN5CCOCC5)c(C(F)(F)F)c4)sc3c2)ccn1`, the growth was 79.1% (inactive).

On to `CCn1cc2c(cc1=O)-c1nc3ccccc3c3ccnc(c13)C2=O`, for which the growth is 45.8% (inactive).

On to `COC1=CC(=O)C(OC)=C(OC)C1=O`, for which the growth was 92.5% (inactive).

As to `CC/C=C\C[C@H](F)C/C=C1/C(=O)C=C[C@@H]1C/C=C\CCCC(=O)OC`, the growth is 50.3% (inactive).

As for `COc1cc(-c2nc3ccccc3s2)ccc1NC(=O)COc1ccc(Cl)cc1`, the growth was 87.1% (inactive).

Take `COc1ccc(C2CC(=O)Nc3c2c(C)nn3-c2nc3ccccc3[nH]2)cc1` (stereo not given): the growth is 122% (inactive).

On to `Nc1cc2nc3ccccc3sc-2cc1=O`, for which the growth is 90.8% (inactive).

Regarding `O=C(CCCN1CCOCC1)Nc1ccc(Cn2nnc3c2C(=O)c2nnn(Cc4ccc(NC(=O)CCCN5CCOCC5)cc4)c2C3=O)cc1`, the growth is 92.1% (inactive).

Take `O=C(O)c1ccccc1Nc1cccc(S(F)(F)(F)(F)F)c1`: the growth was 87.4% (inactive).

Regarding `Nc1c(C(=O)Nc2cccc3c2OCCO3)sc2nc3c(cc12)C(=O)CCC3`, the growth was 70.5% (inactive).

As for `Fc1ccc(Cc2ccc(F)cc2)cc1`, the growth was 107% (inactive).

For `Nc1nc(SCc2ccccc2)c2ncn(C3CCCC3)c2n1`, the growth was 107% (inactive).

Regarding `Cc1ccc2c(c1)C(=O)/C(=C/c1ccc(OCC(=O)c3ccccc3)cc1)O2`, the growth is 106% (inactive).

With `CC/C=C\C[C@H](O)C/C=C1/C(=O)C=C[C@@H]1C/C=C\CCCC(N)=O`, the growth is 10.9% (inactive).

Regarding `CC1(C)CC(=O)C(c2c(-c3ccccc3)[nH]c3[nH]c(=S)[nH]c(=O)c23)=C(O)C1`, the growth is 114% (inactive).
